Measured values from the supplement of paper PMC6555819.

Tests used:
Assay in all cases: PBM binding z-score (relative to random genomic background probes); higher = stronger binding; sequences stand for … in GC…GCGATTGACAGCGTAGAATGAAGG
[1] = tested on: FXR:RXRa (NR concentration 270 nM, RXRa partner concentration 90 nM)
How it was run: (§1)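 Regression normalization was applied to scanned fluorescence from custom Agilent 4×180K protein-binding microarrays. Before scanning, arrays were incubated 1 h with ligand-free nuclear receptor dimers, and binding was detected with antibodies against each partner (one per run). Binding z-scores use the random background probes as reference.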

[2] = tested on: LXRa:RXRa (NR concentration 270 nM, RXRa partner concentration 90 nM)
How it was run: as §1

[3] = tested on: LXRa homodimer (NR concentration 270 nM)
How it was run: as §1

[4] = tested on: LXRb:RXRa (NR concentration 270 nM, RXRa partner concentration 90 nM)
How it was run: as §1

[5] = tested on: LXRb homodimer (NR concentration 270 nM)
How it was run: as §1

[6] = tested on: PPARa:RXRa (NR concentration 270 nM, RXRa partner concentration 90 nM)
How it was run: as §1

[7] = tested on: PPARg:RXRa (NR concentration 180 nM, RXRa partner concentration 90 nM)
How it was run: as §1

[8] = tested on: PPARg:RXRa 270nM:90nM, anti-RXR (NR concentration 270 nM, RXRa partner concentration 90 nM)
How it was run: as §1

[9] = tested on: PPARg:RXRa 30nM:10nM, anti-RXR (NR concentration 30 nM, RXRa partner concentration 10 nM)
How it was run: as §1

[10] = tested on: PPARg:RXRa 90nM:30nM, anti-RXR (NR concentration 90 nM, RXRa partner concentration 30 nM)
How it was run: as §1

[11] = tested on: PPARg:RXRa DBDmut IVT, anti-RXR (DBD mutation: RXRa K156A/R161A, NR concentration 270 nM, RXRa partner concentration 90 nM)
How it was run: as §1

[12] = tested on: PPARg:RXRa IVT, anti-PPARg (NR concentration 270 nM, RXRa partner concentration 90 nM)
How it was run: as §1

[13] = tested on: PPARg DBDmut:RXRa IVT, anti-PPARg (DBD mutation: PPARg1 K132A/R137A, NR concentration 270 nM, RXRa partner concentration 90 nM)
How it was run: as §1

[14] = tested on: PPARg DBDmut IVT, anti-PPARg (DBD mutation: PPARg1 K132A/R137A, NR concentration 270 nM)
How it was run: as §1

[15] = tested on: PPARg homodimer (NR concentration 180 nM)
How it was run: as §1

[16] = tested on: PXR:RXRa (NR concentration 270 nM, RXRa partner concentration 90 nM)
How it was run: as §1

[17] = tested on: PXR homodimer (NR concentration 270 nM)
How it was run: as §1

[18] = tested on: RARa:RXR (NR concentration 270 nM, RXRa partner concentration 90 nM)
How it was run: as §1

[19] = tested on: RARa homodimer (NR concentration 270 nM)
How it was run: as §1

[20] = tested on: RARb:RXRa (NR concentration 270 nM, RXRa partner concentration 90 nM)
How it was run: as §1

CCTACCAGGCCAGGGTCACTCAAGCATTTCGCTT showed a PBM binding z-score [1] of 2.09, a PBM binding z-score [2] of 1.56 and a PBM binding z-score [3] of -0.206. For the same sequence, the PBM binding z-score [4] was 2.18, the PBM binding z-score [5] was -0.678 and the PBM binding z-score [6] was 2.88. For the same sequence, the PBM binding z-score [7] was 0.899, the PBM binding z-score [8] was 1.61 and the PBM binding z-score [9] was -0.554. It also gave a PBM binding z-score [10] of 0.539, a PBM binding z-score [11] of -0.315 and a PBM binding z-score [12] of 1.13. The PBM binding z-score [13] was -1.07, the PBM binding z-score [14] was -1.26 and the PBM binding z-score [15] was 1.75. For the same sequence, the PBM binding z-score [16] was 2.39, the PBM binding z-score [17] was 0.0777 and the PBM binding z-score [18] was 2.79. It also gave a PBM binding z-score [19] of 0.657 and a PBM binding z-score [20] of 2.65.

With CGAACTAGGTCAGAACAGGACAGAGAAGGATGAT the PBM binding z-score [1] was 1.6, the PBM binding z-score [2] was 0.878 and the PBM binding z-score [3] was 0.159. It also gave a PBM binding z-score [4] of 0.278, a PBM binding z-score [5] of -0.292 and a PBM binding z-score [6] of 2.94. The PBM binding z-score [7] was 5.04, the PBM binding z-score [8] was 4.26 and the PBM binding z-score [9] was 1.71. For the same sequence, the PBM binding z-score [10] was 3.03, the PBM binding z-score [11] was 7.13 and the PBM binding z-score [12] was 7.18. For the same sequence, the PBM binding z-score [13] was 1.45, the PBM binding z-score [14] was 0.658 and the PBM binding z-score [15] was 0.782. It also gave a PBM binding z-score [16] of 0.74, a PBM binding z-score [17] of 0.047 and a PBM binding z-score [18] of 0.515. For the same sequence, the PBM binding z-score [19] was 0.919 and the PBM binding z-score [20] was 2.88.

For GGAACGAGGGGAAAGTTGATAGCATCTGTCGACG, the PBM binding z-score [1] was -0.0769, the PBM binding z-score [2] was -0.0261 and the PBM binding z-score [3] was -0.204. It also gave a PBM binding z-score [4] of 0.087, a PBM binding z-score [5] of 0.0705 and a PBM binding z-score [6] of 2.88. It also gave a PBM binding z-score [7] of 4.27, a PBM binding z-score [8] of 6.01 and a PBM binding z-score [9] of 3.53. The PBM binding z-score [10] was 6.53, the PBM binding z-score [11] was 1.59 and the PBM binding z-score [12] was 1.99. For the same sequence, the PBM binding z-score [13] was 0.258, the PBM binding z-score [14] was -1.07 and the PBM binding z-score [15] was 0.339. It also gave a PBM binding z-score [16] of -0.114, a PBM binding z-score [17] of -0.142 and a PBM binding z-score [18] of -0.0298. It also gave a PBM binding z-score [19] of 0.277 and a PBM binding z-score [20] of 0.213.

GCTCGGAGGACAAAGTCAGAGCTTTGTCCGTAGA gave a PBM binding z-score [1] of -0.547, a PBM binding z-score [2] of -0.56 and a PBM binding z-score [3] of -0.429. For the same sequence, the PBM binding z-score [4] was -0.512, the PBM binding z-score [5] was -0.588 and the PBM binding z-score [6] was -0.568. It also gave a PBM binding z-score [7] of -1.55, a PBM binding z-score [8] of -0.786 and a PBM binding z-score [9] of -1.61. The PBM binding z-score [10] was -0.843, the PBM binding z-score [11] was -1.01 and the PBM binding z-score [12] was -0.327. For the same sequence, the PBM binding z-score [13] was -0.892, the PBM binding z-score [14] was -1.25 and the PBM binding z-score [15] was -0.791. For the same sequence, the PBM binding z-score [16] was -0.547, the PBM binding z-score [17] was -0.9 and the PBM binding z-score [18] was -0.547. For the same sequence, the PBM binding z-score [19] was -1.22 and the PBM binding z-score [20] was 0.845.

For CCTGCAAGGTCAATGGTCAGCTAAAGCAGCTCGC, the PBM binding z-score [1] was 6.55, the PBM binding z-score [2] was 4.95 and the PBM binding z-score [3] was 0.264. The PBM binding z-score [4] was 3.63, the PBM binding z-score [5] was 0.38 and the PBM binding z-score [6] was 5.21. The PBM binding z-score [7] was 4.22, the PBM binding z-score [8] was 4.88 and the PBM binding z-score [9] was 1.21. The PBM binding z-score [10] was 3.68, the PBM binding z-score [11] was 2.93 and the PBM binding z-score [12] was 2.76. For the same sequence, the PBM binding z-score [13] was -0.252, the PBM binding z-score [14] was -1.15 and the PBM binding z-score [15] was 2.72. It also gave a PBM binding z-score [16] of 3.78, a PBM binding z-score [17] of 0.469 and a PBM binding z-score [18] of 4.56. It also gave a PBM binding z-score [19] of 0.759 and a PBM binding z-score [20] of 5.01.

AGAATGAGGTGATTAAGATCAGGGAATTGCGGTC gave a PBM binding z-score [1] of -0.0476, a PBM binding z-score [2] of -0.338 and a PBM binding z-score [3] of -0.29. It also gave a PBM binding z-score [4] of -0.384, a PBM binding z-score [5] of -0.427 and a PBM binding z-score [6] of 0.785. It also gave a PBM binding z-score [7] of 0.618, a PBM binding z-score [8] of 0.415 and a PBM binding z-score [9] of -0.0538. The PBM binding z-score [10] was 0.0296, the PBM binding z-score [11] was 2.96 and the PBM binding z-score [12] was 2.25. It also gave a PBM binding z-score [13] of 0.816, a PBM binding z-score [14] of -0.56 and a PBM binding z-score [15] of -0.484. The PBM binding z-score [16] was -0.0501, the PBM binding z-score [17] was -0.416 and the PBM binding z-score [18] was 0.0955. The PBM binding z-score [19] was -0.457 and the PBM binding z-score [20] was 0.268.
